Results filed as inconclusive are left out. Activity calls are given as the source filed them. How the source made its calls: active means hit-call score of the fitted dose curve at least 0.9, where 1 is the maximum; inconclusive means response in the unintended direction; inactive means score below 0.9.
test system: Brachyury (BRA), TBXT (gene 6862); test: CCTE_Deisenroth_DEVTOX-GLR_Ecto_BRA: CCTE's DevTox GLR-Ecto Assay Evaluation of Brachyury (BRA) Protein Expression, Deisenroth Lab
Procedure: CCTE_Deisenroth_DEVTOX-GLR_Ecto assay is a cell-based, multiplex-readout assay that uses RUES2-GLR, a human pluripotent cell line, with measurements taken at 48 hours after chemical dosing in a 384-well microplateCCTE_Deisenroth_DEVTOX-GLR_Ecto_BRA is 1 of 4 assay components calculated from the CCTE_Deisenroth_DEVTOX-GLR_Ecto assay and it measures an the percentage of cells in an mesoderm state. Using a type of inducible fluorescent protein reporter, gain-of-signal activity can be used to understand changes in gene expression with fluorescent microscopy. The percentage of BRA+ cells are determined by calculating the number of BRA+ cells divided by the cell count. To generalize the intended target to other relatable targets, this assay component is annotated to the transcription factor intended target family, where the subfamily is T-box protein.Data from the assay component CCTE_Deisenroth_DEVTOX-GLR_Ecto_BRA was analyzed as 1 assay endpoint. The endpoint is the percent BRA+ cell population minus the 0.2% DMSO control in the CCTE_Deisenroth_DEVTOX-GLR_Ecto assay. Furthermore, this assay endpoint can be referred to as a secondary readout, because this assay has produced multiple assay endpoints where this one serves as a measure of mesoderm differentiation.
All assay protocols are aligned to the DevTox GLR-Endo assay workflow (Gamble 2022). Cells are seeded into 384-well microplates for 24 hours prior to initiating differentiation in defined media for a total duration of 48 hours. A total of two chemical exposures are administered in 24-hour intervals during the 48-hour differentiation period. At the assay termination point, cells are fixed and stained with a fluorescent dye demarcating the nucleus. High-content imaging is used to acquire brightfield and fluorescent channel images across 5 fields per well. Cell identification and mean biomarker fluorescence intensities are calculated with image analysis software to determine the total cell counts for viability assessment and the biomarker expression frequency for each lineage-dependent assay. A typical experimental design tests a 10-point concentration series (1 nM - 200 uM) for 28 compounds in single technical replicate. Assay plate controls include non-differentiated pluripotent cells (baseline control), lineage-specific differentiated cells (differentiation control), and DMSO solvent exposed differentiated cells (solvent control). Experiments typically comprise a minimum of four experimental replicates (n=4).

| SMILES | outcome | AC50 |
| --- | --- | --- |
| CC1(C)S[C@@H]2[C@H](NC(=O)Cc3ccccc3)C(=O)N2[C@H]1C(=O)O | inactive |  |
| CCN(CC)CCNC(=O)c1c(C)[nH]c(/C=C2\C(=O)Nc3ccc(F)cc32)c1C |  | 1.12 µM (active) |
| CC/C(=C(/CC)c1ccc(O)cc1)c1ccc(O)cc1 | inactive |  |
| CC(=O)Nc1ccc(O)cc1 | inactive |  |
| CC(C)(c1ccc(O)cc1)c1ccc(O)cc1 | inactive |  |
| CN(Cc1cnc2nc(N)nc(N)c2n1)c1ccc(C(=O)N[C@@H](CCC(=O)O)C(=O)O)cc1 | inactive |  |
| Nc1cccc2c1C(=O)N(C1CCC(=O)NC1=O)C2=O (stereo not given) |  | 39.1 µM (active) |
| CCCC(CCC)C(=O)O | inactive |  |
| CS(=O)(=O)OCCCCOS(C)(=O)=O | inactive |  |
| Nc1nc2ncc(CNc3ccc(C(=O)N[C@@H](CCC(=O)O)C(=O)O)cc3)nc2c(=O)[nH]1 | inactive |  |
| CC1=C(/C=C/C(C)=C/C=C/C(C)=C/C(=O)O)C(C)(C)CCC1 |  | 142 µM (active) |
| O=C1NC(=O)C(c2ccccc2)(c2ccccc2)N1 | inactive |  |
| CC1=C(/C=C/C(C)=C/C=C/C(C)=C\C(=O)O)C(C)(C)CCC1 |  | 143 µM (active) |
| O=c1[nH]cc(F)c(=O)[nH]1 |  | 1.95 µM (active) |
| O=C1NS(=O)(=O)c2ccccc21 | inactive |  |
